The results in this text go back to PubChem BioAssay (NCI).

Test in all cases: NCI-60 one-dose screen, 48 h (100 = growth as untreated, 0 = no growth, -100 = all killed)
Common to all, as to settings: 10 µM unless noted

For experiment [1], the system named is DU-145 prostate.
The test system of experiment [2] is K-562 leukemia.
In experiment [3] the test system is MALME-3M melanoma.
For experiment [4], the system named is RXF 393 renal.
Experiment [5] relates to SF-268 CNS.
Experiment [6] relates to SF-295 CNS.
In experiment [7] the test system is SF-539 CNS.
The subject of experiment [8] is UACC-257 melanoma.
Experiment [9] concerns MDA-MB-231 breast.
The subject of experiment [10] is M14 melanoma.

“And” between values parts separate entries of the source, which are not always exact repeats. Equal entries are not always repeated. The panel holds about 83,000 compounds, 20% with a hit somewhere; the sample as a whole holds those more often.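 How to read the values: 0–100, growth inhibition (40 = 60% inhibited); 0, no net growth; -100 to 0, cell death (-40 = 40% of starting cells died; -100 = all dead).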 Values without a mark were called inactive. The source made the active and inactive calls. The calls were made as follows: active = growth percent below 10; inactive = the rest.

For the compound `Fc1ccc([I+]c2ccc(F)cc2)cc1`, the growth in experiment [1] is 92.1%; in experiment [2], 43.2%; in experiment [3], 61.1%; in experiment [4] it was 101%; in experiment [5], 58.9%; in [6] it was 95.4%. Besides, the growth in experiment [7] is 62.1%; in [8], 85.5%.
Turning to `CC1CCC2(OC1)OC1CC3C4CC=C5CC(O)CCC5(C)C4CCC3(C)C1C2C` (stereo not drawn), the growth in experiment [1] was 107%; in [2] it was 97.3%; in experiment [3] it was 120%; in experiment [9], 100%; in experiment [5] it was 89.6%; in experiment [6] it was 119%. The figures for the growth in [7] and in experiment [8] were 91.2% and -3.06% (active), respectively.
As to `N#CC(C#N)N=Nc1ccc(Cl)cc1`, the growth is 68.2% in experiment [1]; 10.2% in [2]; 15.6% in experiment [3]; 47.2% in experiment [9]; 61.4% in experiment [4]; 84.9% in experiment [5]. In addition, the growth was 94.7% in [6], 53.1% in experiment [7], 20.8% in [8] and 60.1% in [10].
Turning to `O=C1CSC2=NCCN12`, the growth in experiment [1] was 111% and 107%; in [2], 74.2% and 76.4%; in experiment [3], 91.7% and 120%; in experiment [9] it was 104% and 103%; in experiment [4], 81.5% and 98.4%; in experiment [5], 97.4% and 96.9%. In addition, the growth is 102% and 81% in experiment [6]; 94.3% and 91.7% in [7]; 71.9% and 103% in experiment [8]; 90.1% and 91.6% in [10].
For the compound `Nc1nc(N)c2[nH]cnc2n1`, the growth in experiment [1] is 73.1%; in [2], 76.5%; in experiment [3] it was 125%; in experiment [9], 99.3%; in experiment [5] it was 83.8%; in [6], 84.7%. Also, the growth in [7] is 92.8%; in experiment [8], 56.1%.
As for `O=C1OC(c2ccccc2)=N/C1=C\c1ccccc1`, the growth in experiment [1] is 113%; in experiment [2] it was 104%; in experiment [3], 86.4%; in [9] it was 111%; in experiment [4], 106%; in experiment [5], 103%. Besides, the growth is 99% in experiment [6], 99.5% in experiment [7], 96.5% in experiment [8] and 100% in [10].
For `CCCCCCCCCCCCCCCc1ccc(N)c(OC2OC(CO)C(O)C(O)C2O)c1` (stereo not drawn), the growth is 119% in experiment [1]; 83.4% in experiment [2]; 22.5% in experiment [3]; 70% in [9]; 99% in [5]; 92.2% in [6]. The growth was 93.4% in experiment [7], 51.5% in experiment [8] and 82.5% in experiment [10].
`NC1CCC(C(=O)O)CC1` (stereo not drawn): the growth in experiment [1] is 108% and 115%; in [2], 107% and 109%; in experiment [3] it was 115% and 106%; in [9], 97.3% and 113%; in [4] it was 112% and 106%; in [5] it was 105%. The growth in experiment [6] was 106% and 110%; in [7], 98.9% and 102%; in [8], 107% and 113%; in [10], 96.5% and 99.3%.
Turning to `CC(C)NCC(O)c1ccc(O)c(O)c1` (stereo not drawn), the growth in experiment [1] was 110% and 119% and 103%; in [2], 112% and 101%; in [3] it was 101% and 88.7% and 141%; in experiment [9], 84% and 78.9% and 85.1%; in [4] it was 103% and 105%; in experiment [5], 102% and 106% and 86.6%. In addition, the growth is 108% and 110% and 105% in experiment [6]; 95.9% and 87.7% and 85.6% in experiment [7]; 109% and 102% in experiment [8]; 98.1% and 96.8% and 113% in [10].
As to `O=C(/C=C/c1ccccc1)c1ccccc1`, the growth in [1] was 97.7%; in experiment [3], 128%; in [9] it was 110%; in experiment [4], 114%; in experiment [5], 97.2%; in experiment [6], 99.1%. Also, the results for the growth in experiment [7], in experiment [8] and in experiment [10] were 88.2%, 106% and 98.1%, respectively.
With `O=C(CO)C(O)C(O)C(O)C(O)CO` (stereo not drawn), the growth in experiment [1] was 110% and 109%; in [2], 108% and 117%; in experiment [3], 109% and 117%; in [4], 119% and 117%; in experiment [5] it was 102% and 104%; in experiment [6], 105% and 102%. Also, the growth is 107% and 96.5% in experiment [7]; 93.9% and 95.8% in [8]; 103% and 96.2% in experiment [10].
As for `CC(C)NC(=O)N/C=C(\C#N)C(N)=O`, the growth is 107% in [1]; 116% in [2]; 89.3% in experiment [3]; 111% in experiment [9]; 98.9% in experiment [4]; 101% in experiment [5]. The growth was 102% in experiment [6], 97.9% in [7] and 95.3% in experiment [10].
Regarding `Cl`, the growth in experiment [1] is 119%; in experiment [3] it was 116%; in experiment [9], 115%; in experiment [4] it was 117%; in [5], 116%; in experiment [6], 99.2%. Also, the growth in [7] was 111%; in [8], 105%.
Regarding `CC[C@H](CC[C@@H](C)[C@H]1CC[C@H]2[C@@H]3CC=C4C[C@@H](O)CC[C@]4(C)[C@H]3CC[C@]12C)C(C)C`, the growth in experiment [1] is 114% and 103%; in experiment [2] it was 106%; in experiment [3] it was 106% and 104%; in experiment [9] it was 115% and 97.9%; in experiment [4] it was 104%; in experiment [5], 101% and 97.6%. Further, the growth was 98.3% and 101% in experiment [6]; 92.2% and 99.1% in experiment [7]; 97.5% in experiment [8]; 103% and 106% in experiment [10].
